Where “and” joins values, the source holds several entries; their conditions need not be identical. Identical values can stand only once. Among all 5,500 compounds or so, about 2,000 (36%) were called active. Inconclusive results (about 18%) are left out. Rule as the data show it: active = normalized growth mostly below about 0.91 (no sharp cut-off); inconclusive = no clear call, values can overlap the other calls; inactive = mostly above about 0.92. Some of the results follow.
Assay: chemical genetic growth profiling, strain panel (AID 1159580);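 also: tested at 20 µM; growth read once vehicle control cultures reached saturation at 30 °C; 1 = growth at the plate median or of vehicle wells; lower values mean less growth of the strain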
Settings: S. cerevisiae deletion strains, growth OD

Measured: normalized growth

COc1cc([C@@H]2c3cc4c(cc3C(O[C@@H]3O[C@@H]5CO[C@@H](c6cccs6)OC5[C@H](O)[C@H]3O)C3COC(=O)[C@@H]32)OCO4)cc(OC)c1O (stereo not given in full)
inactive: locus YAL013W, strain DEP1, active compounds read low 1.01 | locus YAL021C, strain ccr4, active compounds read low 0.986 | locus YAL026C, strain drs2, active compounds read low 0.957 | locus YAL030W, strain snc1, active compounds read low 0.995 | locus YBL061C, strain skt5, active compounds read low 0.981 | locus YBR009C, strain hhf1, active compounds read low 0.955 | locus YBR021W, strain FUR4, active compounds read low 1 | locus YBR023C, strain chs3, active compounds read low 1.01 | locus YBR171W, strain sec66, active compounds read low 0.981 | locus YBR229C, strain ROT2, active compounds read low 1 | locus YBR231C, strain swc5, active compounds read low 0.997 | locus YBR279W, strain paf1, active compounds read low 0.967 | locus YCL011C, strain gbp2, active compounds read low 0.987 | locus YCL016C, strain dcc1, active compounds read low 1.02 | locus YCL029C, strain bik1, active compounds read low 1.03 | locus YCL061C, strain MRC1, active compounds read low 0.969 | locus YCL069W, strain vba3, active compounds read low 0.971 | locus YCR088W, strain abp1, active compounds read low 0.984 | locus YDL005C, strain med2, active compounds read low 0.971 | locus YDL035C, strain GPR1, active compounds read low 1.02 | locus YDL040C, strain nat1, active compounds read low 0.982 | locus YDL074C, strain BRE1, active compounds read low 0.996 | locus YDL101C, strain DUN1, active compounds read low 1.01 | locus YDL134C, strain PPH21, active compounds read low 1.01 | locus YDL185W, strain tfp1, active compounds read low 1.03 | locus YDL192W, strain arf1, active compounds read low 1.02 | locus YDR001C, strain nth1, active compounds read low 0.985 | locus YDR069C, strain doa4, active compounds read low 0.983 | locus YDR101C, strain arx1, active compounds read low 1 | locus YDR137W, strain rgp1, active compounds read low 0.972 | locus YDR150W, strain NUM1, active compounds read low 0.998 | locus YDR159W, strain sac3, active compounds read low 0.932 | locus YDR162C, strain NBP2, active compounds read low 1.01 | locus YDR195W, strain ref2 0.961 | locus YDR297W, strain sur2, active compounds read low 0.992 | locus YDR318W, strain mcm21, active compounds read low 1.02 | locus YDR334W, strain swr1, active compounds read low 0.972 | locus YDR335W, strain msn5, active compounds read low 0.99 | locus YDR388W, active compounds read low 1.01 | locus YDR392W, strain spt3, active compounds read low 0.97 | locus YDR502C, strain sam2, active compounds read low 1.02 | locus YEL003W, strain gim4, active compounds read low 0.969 | locus YEL037C, strain rad23, active compounds read low 0.964 | locus YEL061C, strain CIN8 (second series), active compounds read low 0.967 | locus YEL061C, strain CIN8, active compounds read low 1 | locus YER015W, strain faa2, active compounds read low 0.989 | locus YER016W, strain bim1, active compounds read low 0.999 | locus YER110C, active compounds read low 1.02 | locus YER111C, strain swi4, active compounds read low 0.98 | locus YER155C, strain BEM2 (second series), active compounds read low 1.01 | locus YER155C, strain BEM2, active compounds read low 1 | locus YER167W, strain BCK2, active compounds read low 1.01 | locus YFR010W, strain ubp6, active compounds read low 0.956 | locus YGL078C, strain dbp3, active compounds read low 1.02 | locus YGL086W, strain mad1, active compounds read low 1.01 | locus YGL167C, strain pmr1, active compounds read low 0.981 | locus YGL173C, strain kem1, active compounds read low 0.983 | locus YGL227W, strain vid30, active compounds read low 0.994 | locus YGL240W, strain doc1, active compounds read low 1.01 | locus YGL248W, strain PDE1, active compounds read low 1 | locus YGL253W, strain hxk2, active compounds read low 0.964 | locus YGR135W, strain pre9, active compounds read low 1.01 | locus YGR229C, strain SMI1, active compounds read low 1 | locus YGR252W, strain gcn5, active compounds read low 1.03 | locus YHR013C, strain ard1, active compounds read low 0.997 | locus YHR027C, strain rpn1, active compounds read low 0.975 | locus YHR030C, strain SLT2, active compounds read low 1 and 1.02 | locus YHR079C, strain IRE1 (second series), active compounds read low 1.02 | locus YHR079C, strain IRE1, active compounds read low 1.01 | locus YHR094C, strain hxt1, active compounds read low 1.01 | locus YHR129C, strain ARP1, active compounds read low 1 | locus YHR142W, strain chs7, active compounds read low 0.981 | locus YHR200W, strain rpn10, active compounds read low 1.01 | locus YIL066C, strain RNR3, active compounds read low 1.01 | locus YIL073C, strain SPO22, active compounds read low 1.04 | locus YIL125W, strain kgd1, active compounds read low 1.01 | locus YIR030C, strain dcg1, active compounds read low 1.02 | locus YJL092W, strain hpr5, active compounds read low 0.977 | locus YJL095W, strain BCK1 (second series), active compounds read low 0.992 | locus YJL095W, strain BCK1, active compounds read low 0.991 and 1 | locus YJL115W, strain asf1, active compounds read low 0.96 | locus YJL129C, strain trk1, active compounds read low 0.993 | locus YJL134W, strain LCB3, active compounds read low 1 | locus YJL154C, strain vps35, active compounds read low 0.979 | locus YJL164C, strain tpk1, active compounds read low 0.962 | locus YJL166W, strain qcr8, active compounds read low 1.01 | locus YJL168C, strain set2, active compounds read low 1.01 | locus YJL187C, strain SWE1 (second series), active compounds read low 1 | locus YJL187C, strain SWE1, active compounds read low 0.984 | locus YJR043C, strain POL32, active compounds read low 0.982

— PubChem BioAssay AID1159580 (chemical genetic matrix, 2015)
